Data reported in PubChem BioAssay.
For part of these data: Entries with a potency or affinity are not part of this list. The list shows a part of the results. Calls of active or inactive are those of the source.

Columns and labels:
[1] = molecular target: Inward rectifier potassium channel 2 (Mus musculus) (UniProt P35561); experiment: mouse Kir2.1 channel blockers, retest, confirmation, cell-based, FluxOR thallium flux, duplicate (AID 2032); details: Kir2.1-expressing cells, FluxOR thallium flux fluorescence, at 10 µM; active compounds read low
[2] = nonspecific thallium flux effects in parental HEK293 cells, confirmation, counter-screen for Kir2.1 inhibitor project, cell-based, FluxOR thallium flux, duplicate, single concentration (AID 2105;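 active = dye signal at least 3 control SD above or below untreated wells in both duplicates, raw fluorescence within 3, either direction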;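 for FluxOR signal as % of negative control (100 = no effect): percent is based on the flux ratio of peak minus minimum fluorescence over baseline F0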); details: FluxOR thallium flux fluorescence, at 10 µM; 0% = unstimulated blank wells
[3] = molecular target: Voltage-gated inwardly rectifying potassium channel KCNH2 (Homo sapiens) (UniProt Q12809); experiment: hERG channel inhibition, counter-screen for Kir2.1 inhibitor project, cell-based, thallium flux (AID 2236; call rule not given here;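 note: host cells are CHO cells stably expressing hERG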); details: hERG-expressing cells, at 10 µM; active compounds read high
[4] = molecular target: Potassium channel subfamily K member 9 (Homo sapiens) (UniProt Q9NPC2); experiment: KCNK9 channel inhibition, selectivity assay for Kir2.1 inhibitor project, cell-based (AID 2329; call rule not given here); details: KCNK9-expressing cells, ion flux inhibition, at 10 µM; active compounds read high
[5] = molecular target: Inward rectifier potassium channel 2 (Mus musculus) (UniProt P35561); experiment: mouse Kir2.1 channel blockers, Kir2.1 inhibitor project, cell-based, secondary, automated electrophysiology (AID 463252; call rule not given here); details: Kir2.1 cells, automated patch-clamp current inhibition, at 25 µM; active compounds read high
[6] = nonspecific thallium flux increase in parental CHO-K1, confirmation, counter-screen for KCNQ2 potentiator project, cell-based, FluxOR thallium flux, duplicate (AID 2282;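 active = signal rise of at least 3 SD above the untreated control mean, in both duplicate wells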;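 note: counter screen of KCNQ2 potentiator hits so any rise reflects channel-independent effects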); details: parental CHO-K1 cells, FluxOR thallium flux fluorescence; at 10 µM; active compounds read high; zero = vehicle mean+3SD, 100% = vehicle-minus-blank window
[7] = molecular target: Potassium voltage-gated channel subfamily KQT member 1 (Homo sapiens) (UniProt P51787); experiment: human KCNQ1 channel potentiation off-target, confirmation, selectivity assay for KCNQ2 potentiator project, cell-based, CHO, FluxOR thallium flux (AID 2283;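 active = fluorescence ratio rise of at least 3 SD of vehicle wells above their mean, in both replicate wells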;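 note: 0% = vehicle mean plus 3 SD and 100% = vehicle minus unstimulated blank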); details: CHO KCNQ1 stable, FluxOR thallium flux fluorescence; at 10 µM; active compounds read high; beyond 3SD, as % of vehicle-control signal
[8] = molecular target: Potassium voltage-gated channel subfamily KQT member 2 (Rattus norvegicus) (UniProt O88943); experiment: rat KCNQ2 channel potentiators, confirmation, cell-based, CHO, FluxOR thallium flux, duplicate (AID 2287;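 active = fluorescence ratio rising 3 SD or more over the vehicle control mean in both replicates, plus primary screen hit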;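 note: peak minus minimum thallium fluorescence divided by baseline after K/Tl stimulus; 0% = vehicle mean plus 3 SD and 100% = vehicle minus unstimulated blank difference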); details: CHO-KCNQ2 cells, FluxOR thallium flux fluorescence; at 10 µM; active compounds read high
[9] = molecular target: Inward rectifier potassium channel 2 (Mus musculus) (UniProt P35561); experiment: PubChem AID 2345; details: HEK293 Kir2.1, FluxOR thallium flux fluorescence; at 10 µM; active compounds read high;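 note: 0% = vehicle mean plus 3 SD and 100% = vehicle minus no-stimulus blank window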
[10] = parental HEK293 membrane potential modulation, confirmation, counter-screen for TRPC6 modulator project, cell-based (AID 488924;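 active = membrane potential signal moves up or down beyond 5 SD from buffer-only wells, on both duplicate plates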); details: parental HEK293, membrane potential dye fluorescence; at 10 µM
[11] = modulation of acetylcholine-evoked membrane potential, parental HEK293, confirmation, counter-screen for TRPC6 modulator project, cell-based, second counter-screen, membrane potential dye (AID 488926;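 active = membrane potential signal drops by more than 5 SD from the mean control signal, in both duplicate plates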); details: parental HEK293, membrane potential dye fluorescence; at 10 µM; after compound, maximal acetylcholine stimulation
[12] = tested on: Transient receptor potential cation channel subfamily C member 4 (mouse); experiment: TRPC4 modulation by TRPC6 hit compounds, confirmation, selectivity assay for TRPC6 modulator project, cell-based, HEK293 TRPC4/mu-opioid, membrane potential dye, mouse (AID 488927;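 active = membrane potential signal moved up or down beyond 5 SD of buffer control wells, in both duplicate plates, actives on both sides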;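 note: plate controls were assay buffer wells for no effect and DAMGO maximal-effect wells for full effect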); details: membrane potential fluorescence, at 10 µM
[13] = tested on: TRPC4 (transient receptor potential cation channel C4), mouse; experiment: TRPC4 inhibition by TRPC6 hit compounds, confirmation, selectivity assay for TRPC6 modulator project, cell-based, second screen, HEK293 TRPC4/mu-opioid, membrane potential dye (AID 488928;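 active = drop in membrane potential signal beyond 5 SD of the control wells in both duplicate plates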;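 note: TRPC4 counter screen for TRPC6 hits run under conditions tuned for TRPC6 not TRPC4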); details: membrane potential dye fluorescence, at 10 µM, stimulated with maximal-effect DAMGO; active compounds read high
[14] = molecular target: Short transient receptor potential channel 6 (Mus musculus) (UniProt Q61143); experiment: mouse TRPC6 channel inhibitors, confirmation, HEK293 cells, membrane potential dye, duplicate (AID 488960;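 active = fluorescence ratio falls more than 5 SD below the full-stimulation control mean, in both duplicate runs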); details: ACh-evoked depolarization, at 10 µM; active compounds read high
[15] = molecular target: Short transient receptor potential channel 6 (Mus musculus) (UniProt Q61143); experiment: mouse TRPC6 channel activators, confirmation, HEK293 cells, membrane potential dye, duplicate (AID 488961;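 active = ratio signal rise beyond 5 SD above unstimulated control wells' mean, seen in both duplicate runs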); details: HEK293-TRPC6 membrane potential dye fluorescence, FDSS, at 10 µM; active compounds read high
[16] = tested on: TRPC4 beta (transient receptor potential cation channel C4), mouse; experiment: activators of mouse TRPC4 channel, confirmation, cell-based, Fluo4 calcium, HEK293 TRPC4beta/mu-opioid, duplicates, 10 µM (AID 2426;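 active = fluorescence ratio normalized to control raised more than 50% in primary screen plus both repeat runs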); details: Fluo4 calcium fluorescence, at 10 µM; active compounds read high
[17] = tested on: transient receptor potential cation channel C4 beta (TRPC4), mouse; experiment: activators of mouse TRPC4 channel, confirmation, cell-based, second round, Fluo4, HEK293 TRPC4beta/mu-opioid, 1 µM (AID 2461;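 active = primary screen active and over 50% activation in each of two duplicate runs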); details: Fluo4 calcium fluorescence, at 1 µM; active compounds read high
[18] = tested on: TRPC4 (transient receptor potential cation channel C4 beta), mouse; experiment: positive allosteric modulators of mouse TRPC4, confirmation, cell-based, second round, Fluo-4, HEK293 TRPC4beta/mu-opioid, 1 µM (AID 2554;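 active = primary screen hit whose fluorescence ratio, in both repeats, exceeds the weak agonist control mean by 3 SD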); details: DAMGO EC20, Fluo-4 calcium flux, at 1 µM; active compounds read high
[19] = tested on: TRPC4 beta (transient receptor potential cation channel C4), mouse; experiment: positive allosteric modulators of mouse TRPC4, confirmation, cell-based, Fluo-4, HEK293 TRPC4beta/mu-opioid (AID 2555;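 active = primary screen hit whose calcium fluorescence ratio, in both repeats, exceeds the weak agonist control mean by 3 SD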); details: DAMGO EC20, Fluo-4 calcium flux, at 10 µM; active compounds read high
[20] = molecular target: Short transient receptor potential channel 4 (Mus musculus) (UniProt Q9QUQ5); experiment: inhibitors of mouse TRPC4 channel, confirmation, cell-based, Fluo4, HEK293 TRPC4beta/mu-opioid (AID 2636;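 active = calcium signal cut by more than 3 SD below the full-agonist control yet still positive, in both repeats and the earlier primary screen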); details: DAMGO, Fluo4 calcium flux, at 10 µM; active compounds read high
[21] = molecular target: Short transient receptor potential channel 4 (Mus musculus) (UniProt Q9QUQ5); experiment: inhibitors of mouse TRPC4 channel, confirmation, cell-based, second round, Fluo4, HEK293 TRPC4beta/mu-opioid, 1 µM (AID 2637;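 active = calcium signal ratio cut to more than 3 SD under the fully stimulated control mean yet still positive, in both repeats and the primary screen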); details: Fluo4 calcium flux, DAMGO, at 1 µM; active compounds read high
[22] = molecular target: Short transient receptor potential channel 4 (Mus musculus) (UniProt Q9QUQ5); experiment: mouse TRPC4 channel activators, dose response, cell-based, HEK293 TRPC4/mu-opioid, Fluo-4 calcium (AID 434937;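 active = primary screen activator hit with a dose response curve and TRPC4 channel activation at any tested dose; inactive = no activation, no dose response, or not a primary hit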)
[23] = molecular target: Short transient receptor potential channel 4 (Mus musculus) (UniProt Q9QUQ5); experiment: TRPC4 positive allosteric modulators, dose response, cell-based, HEK293 TRPC4/mu-opioid, Fluo-4 calcium, EC20 DAMGO (AID 434941;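 active = earlier screen potentiator hit that boosts the TRPC4 ion channel at some dose, with a dose response; inactive = no potentiation, no dose response, or not a prior hit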;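 note: calcium entry triggered by an EC20 dose of DAMGO at the co-expressed mu-opioid receptor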)
[24] = molecular target: Short transient receptor potential channel 4 (Mus musculus) (UniProt Q9QUQ5); experiment: mouse TRPC4 channel inhibitors, dose response, cell-based, HEK293 TRPC4/mu-opioid, Fluo-4 calcium (AID 434942;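 active = primary screen inhibitor hit that blocks the TRPC4 channel at some tested dose, yielding a dose curve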)
[25] = molecular target: Short transient receptor potential channel 6 (Mus musculus) (UniProt Q61143); experiment: inhibition of mouse TRPC6 channel, confirmation, selectivity assay for TRPC4 inhibitor project, cell-based, HEK293, membrane potential dye, duplicate (AID 434948;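 active = active in primary screen and both duplicates, each dropping signal beyond three positive-control SD with fluorescence still positive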); details: HEK293 TRPC6, membrane potential dye fluorescence, at 10 µM, stimulated with maximal-effect acetylcholine; active compounds read high
[26] = molecular target: Short transient receptor potential channel 6 (Mus musculus) (UniProt Q61143); experiment: activation of mouse TRPC6 channel, confirmation, selectivity assay for TRPC4 activator project, cell-based, HEK293, membrane potential dye, duplicate (AID 434950;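 active = membrane potential signal rise above negative control mean plus 3 SD in both duplicates, also active in the earlier TRPC4 screen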); details: HEK293 TRPC6, membrane potential fluorescence, at 10 µM; active compounds read high
[27] = molecular target: Short transient receptor potential channel 6 (Mus musculus) (UniProt Q61143); experiment: TRPC6 potentiation by TRPC4 potentiator hits, confirmation, selectivity assay for TRPC4 potentiator project, HEK293 cells, membrane potential dye, duplicate (AID 434952;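 active = compound raising the membrane signal above positive-control mean plus 3 SD in both repeats, and a primary screen hit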); details: HEK293 TRPC6, membrane potential dye fluorescence, at 10 µM, maximal acetylcholine added after compound; active compounds read high
[28] = molecular target: Short transient receptor potential channel 4 (Mus musculus) (UniProt Q9QUQ5); experiment: calcium flux activators in TRPC4/5HT1a cells, counter-screen for TRPC4 activator project, cell-based, second counter screen, HEK293 TRPC4/5HT1a, Fluo-4 (AID 434977;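 active = calcium signal rise above buffer-control mean plus 5 SD in both duplicates, and also a hit in the primary screen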); details: Fluo-4 calcium flux, at 10 µM; active compounds read high
[29] = calcium flux inhibitors in TRPC4/5HT1a cells, confirmation, counter-screen for TRPC4 inhibitor project, cell-based, second counter screen, HEK293 TRPC4/5HT1a, Fluo-4 (AID 434978;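 active = primary screen active whose calcium signal fell more than 3 SD beyond the full-serotonin control mean in both duplicate plates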;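 note: serotonin given first at submaximal then at maximal dose after compound preincubation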); details: Fluo-4 calcium flux, at 10 µM, serotonin added to trigger calcium flux; active compounds read high
[30] = tested on: TRPC4 (mouse), co-expressed with 5HT1a in HEK293; experiment: calcium flux potentiators in TRPC4/5HT1a cells, confirmation, counter-screen for TRPC4 potentiator project, cell-based, second counter screen, HEK293 TRPC4/5HT1a, Fluo-4 (AID 434979;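 active = signal rise over 3 SD above mean of control wells given weak agonist, in both repeats and first screen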); details: Fluo-4 calcium flux, at 10 µM, serotonin added at its EC20 dose; active compounds read high
[31] = calcium flux activation in mu-opioid HEK293 cells, confirmation, counter-screen for TRPC4 activator project, cell-based, HEK293 mu-opioid receptor line (AID 449723;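 active = hit in primary screen, with calcium signal over 5 SD above buffer well mean in both duplicates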;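 note: counter screen cells carry the mu-opioid receptor alone and lack TRPC4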); details: Fluo-4 calcium fluorescence, at 10 µM; active compounds read high
[32] = calcium flux enhancement in mu-opioid HEK293 cells, confirmation, counter-screen for TRPC4 allosteric potentiator project, cell-based, HEK293 mu-opioid receptor line (AID 449724;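 active = calcium signal rise more than 3 SD above the low-dose agonist control mean, in both duplicate plates and the primary screen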); details: Fluo-4 calcium flux, at 10 µM, compound added before EC20 DAMGO stimulus; active compounds read high

Chain of Inward rectifier potassium channel 2 (Mus musculus) (P35561 whole entry, looked up): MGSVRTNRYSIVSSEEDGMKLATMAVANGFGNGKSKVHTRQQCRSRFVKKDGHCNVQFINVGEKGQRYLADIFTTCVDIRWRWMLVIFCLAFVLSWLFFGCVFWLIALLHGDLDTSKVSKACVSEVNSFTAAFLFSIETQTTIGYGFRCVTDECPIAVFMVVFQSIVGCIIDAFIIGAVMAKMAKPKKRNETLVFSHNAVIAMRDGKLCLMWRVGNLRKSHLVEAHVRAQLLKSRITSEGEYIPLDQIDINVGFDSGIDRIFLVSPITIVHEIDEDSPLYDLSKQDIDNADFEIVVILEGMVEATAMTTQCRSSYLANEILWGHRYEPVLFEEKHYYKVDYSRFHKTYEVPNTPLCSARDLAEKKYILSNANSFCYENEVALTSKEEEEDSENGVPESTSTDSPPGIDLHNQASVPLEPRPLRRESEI
Chain of Short transient receptor potential channel 6 (Mus musculus) (Q61143 whole entry, looked up): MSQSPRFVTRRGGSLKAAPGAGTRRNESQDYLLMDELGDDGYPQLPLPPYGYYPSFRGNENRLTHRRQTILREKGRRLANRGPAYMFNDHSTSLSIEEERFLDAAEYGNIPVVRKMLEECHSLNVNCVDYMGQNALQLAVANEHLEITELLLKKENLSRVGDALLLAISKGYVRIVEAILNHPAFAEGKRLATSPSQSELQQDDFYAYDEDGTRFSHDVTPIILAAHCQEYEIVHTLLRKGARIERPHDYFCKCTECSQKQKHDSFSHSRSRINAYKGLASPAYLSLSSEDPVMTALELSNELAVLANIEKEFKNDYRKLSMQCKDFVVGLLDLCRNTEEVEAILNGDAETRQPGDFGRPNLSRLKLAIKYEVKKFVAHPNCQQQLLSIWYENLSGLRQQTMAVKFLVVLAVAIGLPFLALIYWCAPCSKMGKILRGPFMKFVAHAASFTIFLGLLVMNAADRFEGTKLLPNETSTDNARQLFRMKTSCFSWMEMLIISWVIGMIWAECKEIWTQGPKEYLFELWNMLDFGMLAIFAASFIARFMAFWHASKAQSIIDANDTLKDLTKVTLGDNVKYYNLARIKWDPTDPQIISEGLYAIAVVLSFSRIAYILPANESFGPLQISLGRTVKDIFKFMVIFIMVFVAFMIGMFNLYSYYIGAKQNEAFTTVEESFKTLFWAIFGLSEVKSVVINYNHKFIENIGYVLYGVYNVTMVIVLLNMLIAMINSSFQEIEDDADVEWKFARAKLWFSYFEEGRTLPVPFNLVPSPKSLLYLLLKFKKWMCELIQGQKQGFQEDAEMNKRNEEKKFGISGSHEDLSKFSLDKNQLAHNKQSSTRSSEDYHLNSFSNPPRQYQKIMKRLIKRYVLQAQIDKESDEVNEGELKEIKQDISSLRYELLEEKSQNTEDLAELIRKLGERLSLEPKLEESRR
Chain of Potassium voltage-gated channel subfamily KQT member 1 (Homo sapiens) (P51787 whole entry, looked up): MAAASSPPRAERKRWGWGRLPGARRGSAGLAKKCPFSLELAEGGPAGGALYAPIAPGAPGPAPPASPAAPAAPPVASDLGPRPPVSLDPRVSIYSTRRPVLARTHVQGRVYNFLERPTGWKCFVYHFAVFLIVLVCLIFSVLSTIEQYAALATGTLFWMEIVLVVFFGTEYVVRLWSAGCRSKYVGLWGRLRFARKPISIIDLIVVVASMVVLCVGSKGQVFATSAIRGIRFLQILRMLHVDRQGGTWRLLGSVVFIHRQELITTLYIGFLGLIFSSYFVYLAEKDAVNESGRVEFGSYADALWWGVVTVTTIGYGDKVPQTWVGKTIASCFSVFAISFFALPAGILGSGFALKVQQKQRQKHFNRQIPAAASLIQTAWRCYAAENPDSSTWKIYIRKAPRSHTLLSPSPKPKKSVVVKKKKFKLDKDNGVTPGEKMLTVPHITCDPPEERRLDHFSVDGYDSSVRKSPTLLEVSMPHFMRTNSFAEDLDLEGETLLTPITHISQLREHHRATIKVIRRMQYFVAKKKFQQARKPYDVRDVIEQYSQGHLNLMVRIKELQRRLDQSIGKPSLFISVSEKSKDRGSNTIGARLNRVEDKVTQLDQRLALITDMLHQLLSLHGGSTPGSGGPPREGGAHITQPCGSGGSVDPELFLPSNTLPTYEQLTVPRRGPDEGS
Chain of Short transient receptor potential channel 4 (Mus musculus) (Q9QUQ5 whole entry, looked up): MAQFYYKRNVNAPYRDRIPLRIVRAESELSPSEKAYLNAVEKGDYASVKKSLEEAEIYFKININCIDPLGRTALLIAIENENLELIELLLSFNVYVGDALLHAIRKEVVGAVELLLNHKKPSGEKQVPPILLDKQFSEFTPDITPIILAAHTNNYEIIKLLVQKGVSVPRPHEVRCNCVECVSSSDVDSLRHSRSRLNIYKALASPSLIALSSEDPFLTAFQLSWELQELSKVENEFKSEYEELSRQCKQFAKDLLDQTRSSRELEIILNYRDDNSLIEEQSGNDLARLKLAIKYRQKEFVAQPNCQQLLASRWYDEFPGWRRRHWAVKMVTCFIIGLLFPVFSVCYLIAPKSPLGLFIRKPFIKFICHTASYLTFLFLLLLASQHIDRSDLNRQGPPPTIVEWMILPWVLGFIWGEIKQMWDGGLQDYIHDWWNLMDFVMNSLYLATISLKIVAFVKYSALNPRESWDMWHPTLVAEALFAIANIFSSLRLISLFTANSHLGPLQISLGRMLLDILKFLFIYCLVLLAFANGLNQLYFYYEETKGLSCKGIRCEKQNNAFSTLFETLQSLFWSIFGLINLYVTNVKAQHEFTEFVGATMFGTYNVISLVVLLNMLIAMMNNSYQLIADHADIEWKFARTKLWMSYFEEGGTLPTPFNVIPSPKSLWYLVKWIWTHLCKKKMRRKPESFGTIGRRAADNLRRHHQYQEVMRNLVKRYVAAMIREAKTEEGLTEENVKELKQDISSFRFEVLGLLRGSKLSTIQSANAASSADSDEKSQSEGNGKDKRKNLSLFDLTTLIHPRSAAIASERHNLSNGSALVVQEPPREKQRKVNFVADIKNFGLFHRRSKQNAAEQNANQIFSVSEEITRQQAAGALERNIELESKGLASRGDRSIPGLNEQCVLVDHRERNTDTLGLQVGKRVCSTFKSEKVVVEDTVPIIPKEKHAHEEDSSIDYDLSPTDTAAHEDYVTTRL
Chain of Potassium voltage-gated channel subfamily KQT member 2 (Rattus norvegicus) (O88943 whole entry, looked up): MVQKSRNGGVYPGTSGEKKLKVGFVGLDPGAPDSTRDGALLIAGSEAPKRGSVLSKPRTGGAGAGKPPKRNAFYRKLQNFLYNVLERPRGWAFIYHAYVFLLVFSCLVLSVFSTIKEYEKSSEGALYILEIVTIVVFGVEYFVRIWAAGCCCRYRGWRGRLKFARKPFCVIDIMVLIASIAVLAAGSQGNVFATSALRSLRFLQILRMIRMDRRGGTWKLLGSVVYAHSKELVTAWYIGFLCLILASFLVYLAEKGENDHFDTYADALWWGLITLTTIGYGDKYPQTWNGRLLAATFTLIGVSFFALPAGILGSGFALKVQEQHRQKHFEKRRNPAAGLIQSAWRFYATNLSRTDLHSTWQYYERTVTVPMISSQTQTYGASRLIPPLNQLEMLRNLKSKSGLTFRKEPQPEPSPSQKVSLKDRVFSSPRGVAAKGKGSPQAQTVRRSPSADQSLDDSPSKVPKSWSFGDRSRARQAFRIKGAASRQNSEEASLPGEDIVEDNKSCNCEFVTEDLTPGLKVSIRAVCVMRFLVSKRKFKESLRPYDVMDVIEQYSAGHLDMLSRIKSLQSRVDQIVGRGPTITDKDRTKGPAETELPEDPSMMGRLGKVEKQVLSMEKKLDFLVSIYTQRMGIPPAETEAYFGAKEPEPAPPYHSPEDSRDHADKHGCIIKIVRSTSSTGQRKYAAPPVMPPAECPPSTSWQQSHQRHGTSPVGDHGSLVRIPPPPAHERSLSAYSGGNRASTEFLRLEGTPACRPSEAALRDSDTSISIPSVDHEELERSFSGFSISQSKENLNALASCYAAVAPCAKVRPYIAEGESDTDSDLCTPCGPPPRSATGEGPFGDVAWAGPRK
Chain of Voltage-gated inwardly rectifying potassium channel KCNH2 (Homo sapiens) (Q12809 whole entry, looked up): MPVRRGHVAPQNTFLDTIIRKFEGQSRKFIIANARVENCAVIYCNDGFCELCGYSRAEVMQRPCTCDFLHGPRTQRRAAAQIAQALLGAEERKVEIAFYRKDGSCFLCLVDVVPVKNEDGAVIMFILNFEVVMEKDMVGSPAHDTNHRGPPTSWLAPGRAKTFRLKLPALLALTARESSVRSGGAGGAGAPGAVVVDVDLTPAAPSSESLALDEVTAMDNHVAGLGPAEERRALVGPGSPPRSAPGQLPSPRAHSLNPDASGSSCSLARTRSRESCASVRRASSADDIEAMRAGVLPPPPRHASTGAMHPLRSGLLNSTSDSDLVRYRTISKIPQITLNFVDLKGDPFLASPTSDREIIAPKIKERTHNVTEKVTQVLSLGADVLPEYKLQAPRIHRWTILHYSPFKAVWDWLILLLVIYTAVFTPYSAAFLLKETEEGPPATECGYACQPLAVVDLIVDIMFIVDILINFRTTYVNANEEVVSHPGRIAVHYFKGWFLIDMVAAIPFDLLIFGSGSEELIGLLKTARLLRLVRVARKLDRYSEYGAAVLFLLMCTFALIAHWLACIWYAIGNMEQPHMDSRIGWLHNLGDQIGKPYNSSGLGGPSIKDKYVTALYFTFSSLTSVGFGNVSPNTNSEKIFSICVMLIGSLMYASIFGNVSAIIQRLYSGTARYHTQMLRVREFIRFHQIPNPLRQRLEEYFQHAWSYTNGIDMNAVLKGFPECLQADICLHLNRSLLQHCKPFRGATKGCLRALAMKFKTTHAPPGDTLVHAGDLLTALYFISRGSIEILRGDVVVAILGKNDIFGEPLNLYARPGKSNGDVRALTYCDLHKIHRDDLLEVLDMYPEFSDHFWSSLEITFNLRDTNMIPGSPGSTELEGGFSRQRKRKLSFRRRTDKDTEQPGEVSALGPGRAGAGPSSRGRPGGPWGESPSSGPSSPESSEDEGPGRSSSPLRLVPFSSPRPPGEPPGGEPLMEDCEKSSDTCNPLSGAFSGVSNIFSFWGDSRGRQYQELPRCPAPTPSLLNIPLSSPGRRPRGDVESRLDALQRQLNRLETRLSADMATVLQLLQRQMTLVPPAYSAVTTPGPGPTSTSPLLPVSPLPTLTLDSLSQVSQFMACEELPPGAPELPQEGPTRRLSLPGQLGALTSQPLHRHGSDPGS

CCCc1cc(=O)[nH]c(SCC(=O)c2cc(C)n(CCC)c2C)n1
active: Tl flux remaining, % of negative control (active compounds read low) [1] 60% | inhibition [5] 30.9%
inactive: outcome [2] | outcome [3] | outcome [4]

COc1ccc(CCNCc2c(-c3ccccc3)n(C)c3ccccc23)cc1
active: Tl flux remaining, % of negative control (active compounds read low) [1] 33.5% | FluxOR signal as % of negative control (100 = no effect) [2] 72%

COc1ccccc1CCNS(=O)(=O)c1cc2c3c(c1)C(C)C(=O)N3CCC2 (configuration not stated)
inactive: outcome [2]
active: Tl flux remaining, % of negative control (active compounds read low) [1] 62%

COc1cccc(CN(C)CC2CCCN(CCc3ccc(Cl)cc3)C2)c1OC (configuration not stated)
active: Tl flux remaining, % of negative control (active compounds read low) [1] 49%
inactive: outcome [2]

O=C(/C=C/Sc1ncn[nH]1)c1ccc(Cl)cc1
inactive: outcome [1] | outcome [2] | activity increase over 3SD of controls [6] -4% | potentiation, less the hit threshold [8] -17.8% | activity over 3SD threshold [9] -56.5%
active: activation over 3SD threshold [7] 0.3%

O=C(NCCc1c[nH]c2ccccc12)C1CCN(Cc2ccc(Br)cc2)CC1
active: Tl flux remaining, % of negative control (active compounds read low) [1] 62% | inhibition [3] 61% | percent change from control (negative = decrease, positive = increase) [12] 11% | inhibition [13] 58%
inactive: outcome [2] | outcome [4] | outcome [5] | outcome [10] | outcome [11] | outcome [14] | outcome [15]

CCc1ccccc1NC(=O)[C@@H]1CCC(=O)N1C1OC(=O)c2c1ccc(OC)c2OC (some centres not stated)
active: activity increase over 3SD of controls [6] 82.8% | activation over 3SD threshold [7] 55%
inactive: outcome [1] | outcome [2] | potentiation, less the hit threshold [8] -19.6% | activity over 3SD threshold [9] -22%

COc1ccc(-c2n[nH]c(C)c2-c2ccccc2OC)c(O)c1
inactive: outcome [1] | outcome [2] | potentiation, less the hit threshold [8] -12.6% | activity over 3SD threshold [9] -44.6% | outcome [16] | outcome [17] | outcome [18] | outcome [19] | outcome [20] | outcome [21] | outcome [22] | outcome [23] | outcome [24] | outcome [25] | outcome [26] | outcome [27] | outcome [28] | outcome [29] | outcome [30] | outcome [31] | outcome [32]
active: activity increase over 3SD of controls [6] 28.7% | activation over 3SD threshold [7] 56.3%
